From PubChem BioAssay (NCATS)
Results filed as inconclusive are left out. The source made the active and inactive calls. Unless noted, calls come from the whole dose curve.

How the values were obtained:
[1] = biological target: Estrogen receptor (Homo sapiens) (UniProt P03372); assay: qHTS assay for small molecule antagonists of estrogen receptor alpha signaling (AID 588513; active = well fitted curve in the direction sought with a large enough effect in the signal ratio, with a control signal flat, not every such curve was filed as active; the % refers to the signal ratio; note: potency is the fitted concentration of half-maximal effect)
In short: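 ER-alpha-UAS-bla GripTite HEK 293 cells in 2% charcoal/dextran-treated FBS medium; compounds titrated (1:2, duplicate), then stimulated with 0.5 nM 17-beta-estradiol for 18 h at 37C. CCF4 beta-lactamase fluorescence; Hill-fit IC50 and efficacy.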

[2] = biological target: Peroxisome proliferator-activated receptor delta (Homo sapiens) (UniProt Q03181); assay: qHTS assay for small molecule agonists of peroxisome proliferator-activated receptor delta signaling (AID 588534);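 note: 0% = DMSO basal wells and 100% = positive control agonist at 10 µM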
In short: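 Cells carrying a PPAR-delta beta-lactamase reporter were treated with compounds for 18 h at 37 °C in agonist mode. CCF4 fluorescence was read after 2 h; EC50 and efficacy from Hill fits.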

[3] = qHTS assay for small molecule antagonists of peroxisome proliferator-activated receptor delta signaling (AID 588535); settings: HEK293T PPARd-UAS-bla, beta-lactamase FRET ratio, 18 h; 460 nm channel;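 note: cells co-treated with a PPAR-delta agonist as stimulator during compound exposure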
In short: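 Reporter: UAS-bla under PPAR-delta response element, HEK293T host. Medium: 2% charcoal/dextran FBS. Dosing: titration, 18 hrs, 37 C. Detection: CCF4, 2 hrs RT, 405 ex/460 and 530 em.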

[4] = biological target: Peroxisome proliferator-activated receptor gamma (Homo sapiens) (UniProt P37231); assay: qHTS assay for small molecule antagonists of peroxisome proliferator-activated receptor gamma signaling (AID 588537; active = well fitted inhibition curve with a large enough effect in the signal ratio, with a control signal flat, not every such curve was filed as active; the % refers to the signal ratio;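 note: reporter cells co-stimulated with 50 nM rosiglitazone agonist during compound treatment; % of control where 0% means no effect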)
In short: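 We seeded GeneBLAzer HEK293 reporter cells at 3000 per well, allowed 6-6.5 h attachment at 37 C, then co-treated with test compound titrations and 50 nM rosiglitazone overnight (16 h). Inhibition was quantified from 460/530 nm emission ratios.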

[5] = biological target: Vitamin D3 receptor (Homo sapiens) (UniProt P11473); assay: qHTS assay for small molecule antagonists of vitamin D receptor signaling (AID 588541);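 note: receptor activated by calcitriol during compound treatment; series mostly up to about 77 µM; % is set by controls: 0 for no effect and ±100 for the full control effect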
In short: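 VDR-UAS-bla HEK293T cells (2000/well, 2% charcoal-stripped FBS) were treated with titrated compounds plus 1-alpha,25-dihydroxyvitamin D3 (50 nM or 3 nM final) for 16 h at 37 C. CCF4 beta-lactamase fluorescence was read; Hill fits gave IC50.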

[6] = biological target: Retinoic acid receptor RXR-alpha (Homo sapiens) (UniProt P19793); assay: qHTS assay for small molecule agonists of retinoid X receptor alpha signaling (AID 588544); note: potency is the fitted concentration of half-maximal effect;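 for activation: 0% = DMSO basal wells and 100% = reference agonist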
[7] = biological target: Thyroid hormone receptor beta (Homo sapiens) (UniProt P10828); assay: qHTS assay for small molecule agonists of thyroid hormone receptor beta signaling (AID 588545)
In short: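 Agonist-mode beta-lactamase reporter assay, HEK 293 cells, 2% charcoal/dextran FBS; cells plated 4 hrs, compound 18 hrs at 37 C, CCF4 2 hrs RT. Normalized to 10 nM T3 (100%) and DMSO (0%); Hill fit gives EC50, efficacy.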

[8] = qHTS assay for small molecule antagonists of retinoid X receptor alpha signaling (AID 588546; active = well fitted inhibition curve with a large enough effect in the signal ratio, with a control signal flat, not every such curve was filed as active; the % refers to the signal ratio;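 note: cells stimulated with 9-cis-retinoic acid as agonist; % is set by controls: 0 for no effect and ±100 for the full control effect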); settings: HEK293T RXRa-UAS-bla, beta-lactamase ratio, antagonist mode; measured here: W530 green channel, cytotoxicity proxy
In short: (§1)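 Beta-lactamase reporter inhibition, read as CCF4 fluorescence ratio (ex 405, em 460/530 nm) after 2 h at RT. HEK293T UAS-bla cells, 2500/well, were stimulated with 9-cis-RA at 500 or 100 nM final alongside test compound for 18 h at 37 C.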

[9] = biological target: Retinoic acid receptor RXR-alpha (Homo sapiens) (UniProt P19793); assay: as above; settings: HEK293T RXRa-UAS-bla, beta-lactamase ratio, antagonist mode
In short: as §1

[10] = qHTS assay for small molecule activators of the p53 signaling pathway (AID 651743; active = well fitted activation curve with a large enough effect in the signal ratio, not every such curve was filed as active; the % refers to the signal ratio; note: series mostly up to about 92 µM; % of control where 0% means no effect); settings: HCT-116 p53RE-bla, beta-lactamase FRET ratio, 16 h; activation: stronger effect = higher value
In short: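 Cell-based beta-lactamase reporter (p53 response elements, HCT-116 background). After a 5-hour preincubation, cells received compound for 16 hours at 37 C; substrate development ran 2 hours at room temperature.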

[11] = qHTS assay for environmental chemicals that activate the Aryl hydrocarbon Receptor (AhR) signaling pathway (AID 651777; active = well fitted curve in the direction sought with a large enough effect; an effect the other way counts as inactive or inconclusive; note: % of control where 0% means no effect; nearly all actives have a fitted effect of over 15% in size); settings: 1A2-DRE human hepatoma cells, luciferase, 24 h; activation: stronger effect = higher value
In short: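 Luminescence read-out: One-Glo added for 30 min at RT after 24 hr compound treatment (37 C, 5% CO2) of human hepatoma cells expressing a DRE/CYP1A2 promoter–luciferase reporter; increased signal indicates AhR activation.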

[12] = biological target: Peroxisome proliferator-activated receptor alpha (Homo sapiens) (UniProt Q07869); assay: qHTS assay for small molecule agonists of the peroxisome proliferator-activated receptor alpha (PPARalpha) signaling pathway (AID 651778; active = well fitted curve in the direction sought with a large enough effect; an effect the other way counts as inactive or inconclusive; note: % of control where 0% means no effect); settings: PathHunter PPARalpha complementation, chemiluminescence, 6 h; max response: stronger effect = higher value
In short: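 Cells plated at 2,000/well and held overnight at 37 C, 5% CO2, then compound added by pin tool for 6 hr; after PathHunter detection reagent and 60 min at room temperature, chemiluminescence from enzyme complementation was read.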

[13] = qHTS assay for small molecule agonists of the antioxidant response element (ARE) signaling pathway measured by Nrf2-dependant transcriptional activity (AID 720636; active = well fitted curve in the direction sought with a large enough effect in the repeat runs; an effect the other way counts as inactive or inconclusive;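 note: HepG2 cells with an ARE-driven luciferase reporter; % of control where 0% means no effect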)
In short: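 HepG2 ARE-luc reporter line, 1% dialyzed FBS; 6 hr attachment at 37 C, compound pinned in, 16 hr at 37 C/5% CO2; ONE-Glo, 30 min RT, luminescence read.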

[14] = qHTS assay for small molecule agonists of the antioxidant response element (ARE) signaling pathway measured by Nrf2-dependant transcriptional activity - cell viability counter screen (AID 720653; active = well fitted curve in the direction sought with a large enough effect in the repeat runs; an effect the other way counts as inactive or inconclusive; note: % is set by controls: 0 for no effect and ±100 for the full control effect); settings: ARE-bla HepG2 viability, CellTiter-Glo ATP luminescence, 16 h; max response: stronger effect = lower value
In short: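 ARE-bla HepG2 cells (2,000/well) rested 5 hrs at 37C/5% CO2, then exposed to compounds in DMSO for 16 hrs. Viability was read in the same wells as intracellular ATP by luminescence, 30 min at room temperature after reagent addition.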

[15] = qHTS assay for cell viability of HEK293 cells (AID 743288; active = well fitted curve in the direction sought with a large enough effect; an effect the other way counts as inactive or inconclusive; note: % is set by controls: 0 for no effect and ±100 for the full control effect; nearly all actives have a fitted effect of over 50% in size); settings: ATP luminescence (CellTiter-Glo), 18 h; max response: stronger effect = lower value
In short: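 Parental HEK293 cells, 2,000 per well, preincubated at least 5 h at 37 C, then exposed to compounds in DMSO for 18 h at 37 C. Viability by CellTiter-Glo ATP luminescence after 30 min at room temperature.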

[16] = biological target: Nuclear receptor subfamily 1 group I member 2 (Rattus norvegicus) (UniProt Q9R1A7); assay: qHTS assay for small molecule activators of the rat pregnane X receptor (rPXR) signaling pathway (AID 651751; call rule not given here; note: 0% is about no effect); settings: rPXR reporter cells, luciferase (One-Glo), 24 h
[17] = qHTS assay for cell viability of the p53RE-bla HCT-116 cell line (AID 743292; active = well fitted curve in the direction sought with a large enough effect; an effect the other way counts as inactive or inconclusive; note: % is set by controls: 0 for no effect and ±100 for the full control effect; nearly all actives have a fitted effect of over 55% in size)
In short: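 Luminescent ATP quantitation (CellTiter-Glo) served as the viability read-out; reagent was added after 16 h compound exposure at 37 C and read after 30 min at room temperature. Cells: p53RE-bla HCT-116, 4,000 per well.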

[18] = biological target: Estrogen receptor (Homo sapiens) (UniProt P03372); assay: qHTS assay for small molecule agonists of estrogen receptor alpha signaling (AID 588514);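 note: 0% = vehicle only and 100% = reference agonist; nearly all actives have a fitted effect of over 70% in size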
In short: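 ER-alpha-UAS-bla GripTite HEK293 cells, 5000/well in 2% charcoal/dextran-stripped FBS medium, treated with compound titrations 18 h at 37 C. CCF4 beta-lactamase read by fluorescence after 2 h RT; normalised to 20 nM 17-beta-estradiol (100%) and DMSO (0%), Hill fit for EC50 and efficacy.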

[19] = biological target: Thyroid hormone receptor beta (Homo sapiens) (UniProt P10828); assay: qHTS assay for small molecule antagonists of thyroid hormone receptor beta signaling (AID 588547; active = well fitted inhibition curve with a large enough effect in the signal ratio, with a control signal flat, not every such curve was filed as active; the % refers to the signal ratio;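 note: cells stimulated with 0.4 nM T3 agonist during compound exposure; series mostly up to about 77 µM; % is set by controls: 0 for no effect and ±100 for the full control effect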); settings: TR-UAS-bla HEK293, beta-lactamase ratio, antagonist mode, 18 h
In short: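 TR-UAS-bla GripTite HEK293 cells in 2% charcoal/dextran FBS medium were preincubated 4 h at 37 C, given compound (0.59 nM to 92 uM) plus 0.4 nM T3 (final) for 18 h, then CCF4 for 2 h at RT; Hill fit gave IC50.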

[20] = biological target: Peroxisome proliferator-activated receptor gamma (Homo sapiens) (UniProt P37231); assay: qHTS assay for small molecule agonists of peroxisome proliferator-activated receptor gamma signaling (AID 588536; active = well fitted curve in the direction sought with a large enough effect in the signal ratio, with a control signal flat, not every such curve was filed as active; the % refers to the signal ratio;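 note: 0% = DMSO basal wells and 100% = rosiglitazone at 2 µM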)
In short: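 GeneBLAzer PPAR-gamma-UAS-bla HEK293 cells in 1% charcoal/dextran-treated FBS medium were treated 16 h at 37 C with compounds. Beta-lactamase activity was read by CCF4 ratio (460/530 nm). Response was normalized to 2 uM rosiglitazone (100%) and DMSO, then Hill-fitted for EC50 and efficacy.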

Sequence of Peroxisome proliferator-activated receptor gamma (Homo sapiens) (P37231 whole entry, looked up): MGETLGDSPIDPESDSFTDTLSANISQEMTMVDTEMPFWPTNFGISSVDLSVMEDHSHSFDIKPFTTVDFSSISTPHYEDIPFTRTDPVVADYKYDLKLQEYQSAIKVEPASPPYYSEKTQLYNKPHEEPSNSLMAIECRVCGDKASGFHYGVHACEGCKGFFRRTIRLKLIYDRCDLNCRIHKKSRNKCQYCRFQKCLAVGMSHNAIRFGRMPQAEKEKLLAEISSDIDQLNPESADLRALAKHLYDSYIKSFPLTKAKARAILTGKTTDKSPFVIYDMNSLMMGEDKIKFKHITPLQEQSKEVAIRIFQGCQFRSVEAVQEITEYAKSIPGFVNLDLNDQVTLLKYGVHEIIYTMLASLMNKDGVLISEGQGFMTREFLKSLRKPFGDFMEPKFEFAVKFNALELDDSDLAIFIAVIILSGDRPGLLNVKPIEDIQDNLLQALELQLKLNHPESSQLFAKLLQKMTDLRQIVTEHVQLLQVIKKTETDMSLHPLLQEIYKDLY
Sequence of Thyroid hormone receptor beta (Homo sapiens) (P10828 whole entry, looked up): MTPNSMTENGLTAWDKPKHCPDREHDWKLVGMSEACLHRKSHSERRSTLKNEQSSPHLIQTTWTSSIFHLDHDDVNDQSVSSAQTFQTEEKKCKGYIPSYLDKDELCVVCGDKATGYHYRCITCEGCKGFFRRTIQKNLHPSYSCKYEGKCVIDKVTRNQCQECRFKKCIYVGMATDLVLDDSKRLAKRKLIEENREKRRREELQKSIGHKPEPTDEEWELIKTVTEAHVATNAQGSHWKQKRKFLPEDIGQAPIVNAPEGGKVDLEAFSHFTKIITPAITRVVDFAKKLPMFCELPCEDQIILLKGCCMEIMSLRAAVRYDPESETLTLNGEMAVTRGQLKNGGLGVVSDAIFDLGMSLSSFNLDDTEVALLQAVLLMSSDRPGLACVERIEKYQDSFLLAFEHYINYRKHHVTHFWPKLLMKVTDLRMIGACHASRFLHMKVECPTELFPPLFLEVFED
Sequence of Retinoic acid receptor RXR-alpha (Homo sapiens) (P19793 whole entry, looked up): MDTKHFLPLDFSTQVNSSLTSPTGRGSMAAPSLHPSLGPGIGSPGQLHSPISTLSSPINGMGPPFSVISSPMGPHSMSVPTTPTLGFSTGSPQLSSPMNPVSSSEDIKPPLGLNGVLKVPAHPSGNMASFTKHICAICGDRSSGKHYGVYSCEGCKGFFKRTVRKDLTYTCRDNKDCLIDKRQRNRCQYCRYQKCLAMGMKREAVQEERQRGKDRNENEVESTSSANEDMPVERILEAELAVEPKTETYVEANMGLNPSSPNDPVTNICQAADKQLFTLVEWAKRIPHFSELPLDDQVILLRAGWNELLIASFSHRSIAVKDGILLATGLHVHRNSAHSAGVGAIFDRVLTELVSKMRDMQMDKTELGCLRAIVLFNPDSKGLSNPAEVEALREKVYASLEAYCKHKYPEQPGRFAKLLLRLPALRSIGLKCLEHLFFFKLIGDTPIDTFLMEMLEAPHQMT
Sequence of Estrogen receptor (Homo sapiens) (P03372 whole entry, looked up): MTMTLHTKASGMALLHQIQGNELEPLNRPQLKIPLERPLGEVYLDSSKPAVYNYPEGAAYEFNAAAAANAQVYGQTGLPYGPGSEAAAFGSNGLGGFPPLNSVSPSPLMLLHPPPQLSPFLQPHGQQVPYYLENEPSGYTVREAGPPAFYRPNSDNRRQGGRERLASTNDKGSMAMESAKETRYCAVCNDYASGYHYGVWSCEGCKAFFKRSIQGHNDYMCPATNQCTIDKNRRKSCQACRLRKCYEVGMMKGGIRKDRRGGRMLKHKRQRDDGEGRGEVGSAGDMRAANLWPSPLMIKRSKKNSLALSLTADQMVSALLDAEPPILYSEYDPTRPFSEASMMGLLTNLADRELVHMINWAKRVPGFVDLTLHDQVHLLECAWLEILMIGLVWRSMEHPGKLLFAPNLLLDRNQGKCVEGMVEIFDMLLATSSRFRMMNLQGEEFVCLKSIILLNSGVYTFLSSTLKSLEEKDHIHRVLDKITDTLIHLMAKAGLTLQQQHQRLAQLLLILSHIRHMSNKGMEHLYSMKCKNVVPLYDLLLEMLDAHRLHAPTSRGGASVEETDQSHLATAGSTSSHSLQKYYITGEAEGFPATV
Sequence of Peroxisome proliferator-activated receptor delta (Homo sapiens) (Q03181 whole entry, looked up): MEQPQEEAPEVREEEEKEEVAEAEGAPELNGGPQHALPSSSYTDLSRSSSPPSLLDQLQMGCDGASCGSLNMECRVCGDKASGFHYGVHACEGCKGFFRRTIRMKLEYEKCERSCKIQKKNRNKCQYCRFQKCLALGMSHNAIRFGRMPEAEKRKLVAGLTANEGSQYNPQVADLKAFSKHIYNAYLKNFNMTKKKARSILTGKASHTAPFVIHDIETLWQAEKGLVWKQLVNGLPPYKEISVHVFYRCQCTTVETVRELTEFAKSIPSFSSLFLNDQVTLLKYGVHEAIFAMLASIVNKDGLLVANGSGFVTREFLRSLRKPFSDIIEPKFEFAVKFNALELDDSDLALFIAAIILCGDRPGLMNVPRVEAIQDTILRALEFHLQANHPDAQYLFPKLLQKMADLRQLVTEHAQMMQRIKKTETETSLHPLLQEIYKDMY
Sequence of Peroxisome proliferator-activated receptor alpha (Homo sapiens) (Q07869 whole entry, looked up): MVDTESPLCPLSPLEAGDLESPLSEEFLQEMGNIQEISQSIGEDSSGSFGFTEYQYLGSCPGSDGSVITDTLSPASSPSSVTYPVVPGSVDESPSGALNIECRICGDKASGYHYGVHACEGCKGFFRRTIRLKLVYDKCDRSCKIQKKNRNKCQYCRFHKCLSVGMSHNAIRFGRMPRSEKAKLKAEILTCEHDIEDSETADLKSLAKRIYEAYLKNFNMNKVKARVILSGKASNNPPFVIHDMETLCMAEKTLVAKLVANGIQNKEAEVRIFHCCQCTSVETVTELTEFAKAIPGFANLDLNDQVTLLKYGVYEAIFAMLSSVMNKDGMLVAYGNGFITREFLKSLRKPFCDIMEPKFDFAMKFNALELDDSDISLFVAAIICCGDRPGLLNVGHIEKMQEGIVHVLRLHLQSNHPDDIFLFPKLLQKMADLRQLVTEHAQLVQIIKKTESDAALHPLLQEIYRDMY
Sequence of Nuclear receptor subfamily 1 group I member 2 (Rattus norvegicus) (Q9R1A7 whole entry, looked up): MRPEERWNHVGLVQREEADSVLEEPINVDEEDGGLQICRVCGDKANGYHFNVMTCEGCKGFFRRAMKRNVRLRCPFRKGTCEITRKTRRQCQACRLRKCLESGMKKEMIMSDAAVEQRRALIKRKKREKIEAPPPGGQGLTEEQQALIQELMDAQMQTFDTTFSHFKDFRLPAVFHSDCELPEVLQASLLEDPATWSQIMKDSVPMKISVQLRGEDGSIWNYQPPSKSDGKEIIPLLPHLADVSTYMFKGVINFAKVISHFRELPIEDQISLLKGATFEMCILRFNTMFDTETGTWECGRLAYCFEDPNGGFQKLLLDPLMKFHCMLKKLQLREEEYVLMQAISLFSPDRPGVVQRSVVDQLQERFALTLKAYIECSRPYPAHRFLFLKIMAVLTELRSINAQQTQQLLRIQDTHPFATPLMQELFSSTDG
Sequence of Vitamin D3 receptor (Homo sapiens) (P11473 whole entry, looked up): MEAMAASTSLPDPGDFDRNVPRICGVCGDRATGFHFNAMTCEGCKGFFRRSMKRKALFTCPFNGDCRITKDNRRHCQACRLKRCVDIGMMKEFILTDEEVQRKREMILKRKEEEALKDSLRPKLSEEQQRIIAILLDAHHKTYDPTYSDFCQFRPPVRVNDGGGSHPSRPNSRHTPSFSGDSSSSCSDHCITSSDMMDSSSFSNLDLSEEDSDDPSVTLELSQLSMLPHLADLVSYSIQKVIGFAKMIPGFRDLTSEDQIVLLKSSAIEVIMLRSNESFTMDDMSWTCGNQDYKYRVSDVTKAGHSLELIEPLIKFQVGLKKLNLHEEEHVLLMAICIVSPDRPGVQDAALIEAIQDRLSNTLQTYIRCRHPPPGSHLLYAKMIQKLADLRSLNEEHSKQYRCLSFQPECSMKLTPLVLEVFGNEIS

Row | Structure (SMILES) | Potency [1] | outcome [2] | max response [3] | Potency [4] | Potency [5] | Potency [6] | Potency [7] | max response [8] | max response [9] | activation [10] | activation [11] | max response [12] | Potency [13] | max response [14] | max response [15] | max response [16] | Potency [17] | Potency [18] | activity change % (negative = inhibition) [19] | Potency [20]
1 | CCC/C(=N\OCC)C1=C(O)CC(CC(C)SCC)CC1=O (configuration not stated) | inactive | inactive | -49.6% | inactive | inactive | inactive | inactive | -1.11% | -23% (inactive) | -6.84% (inactive) | 1.24% (inactive) | 0.062% (inactive) | inactive | -2.32% (inactive) | -13.8% (inactive) | 0.0341% (inactive) |  |  |  | 
2 | O=Cc1cccc(Oc2ccccc2)c1 | inactive | inactive | 10.7% | inactive | inactive | inactive | inactive | 1.81% | 1.63% (inactive) |  |  | 4.39% (inactive) | inactive |  | -4.08% (inactive) | 0.0469% (inactive) | inactive |  |  | 
3 | CC(C)(C)OOC(C)(C)c1ccc(C(C)(C)OOC(C)(C)C)cc1 |  | inactive | 6.63% | inactive | inactive | inactive | inactive | -15.9% | -5.44% (inactive) | 0.499% (inactive) |  | 0.719% (inactive) | inactive |  | -8.57% (inactive) | 4.08% (inactive) | inactive | inactive | 10.7% (inactive) | 
4 | CC(Oc1ccc(Cl)cc1Cl)C(=O)O (configuration not stated) | inactive |  |  | inactive | inactive | inactive | inactive | 2.43% | 1.72% (inactive) | 0.243% (inactive) | -1.09% (inactive) | 0.174% (inactive) | inactive |  | -4.02% (inactive) | -2.29% (inactive) | inactive |  |  | 
5 | Clc1ccc([C@@]2(Cn3cncn3)C[C@H](Br)CO2)c(Cl)c1 | inactive |  |  |  |  | 14.1 µM (active) | inactive | -6.47% | -7.83% (inactive) | 0.484% (inactive) | 1.22% (inactive) | 0.534% (inactive) | inactive | -1.58% (inactive) | -14.4% (inactive) |  | inactive |  | 2.29% (inactive) | inactive
6 | CS/C(C)=N/OC(=O)N(C)SN(C)C(=O)O/N=C(\C)SC |  | inactive | -23.5% |  |  |  | inactive | 3.2% | 15.5% (inactive) |  | 3.44% (inactive) | -1.01% (inactive) | inactive | 6.17% (inactive) | -6.07% (inactive) | -5.16% (inactive) | inactive | inactive | -7.26% (inactive) | inactive
7 | CCOc1nc(C(Cl)(Cl)Cl)ns1 | inactive | inactive | -34.9% | inactive | inactive | inactive | inactive | -10.8% | 3.55% (inactive) |  | 7.64% (inactive) | -0.167% (inactive) |  | -1.82% (inactive) | -11.1% (inactive) |  | inactive |  | 11.9% (inactive) | 
8 | O=P(O)(O)CN(CP(=O)(O)O)CP(=O)(O)O | inactive | inactive | 1.59% | inactive | inactive |  | inactive | -13.3% | -32% (inactive) |  | 0.682% (inactive) | 4.68% (inactive) | inactive | -0.727% (inactive) | -8.91% (inactive) | -1.66% (inactive) | inactive |  | -9.36% (inactive) | inactive
9 | CCCN(CC)CC1COC2(CCC(C(C)(C)C)CC2)O1 (configuration not stated) | inactive | inactive | 36.1% |  | inactive | inactive | inactive | -13.8% | -5.06% (inactive) | -4.98% (inactive) | -1.94% (inactive) | 0.269% (inactive) | inactive | -11.5% (inactive) | -13.1% (inactive) | -3.48% (inactive) | inactive |  |  | 
10 | C=CCC1=C(C)[C@@H](OC(=O)[C@@H]2[C@@H](C=C(C)C)C2(C)C)CC1=O | inactive |  |  |  | inactive | inactive | inactive | -5.3% | -11.9% (inactive) | 0.97% (inactive) |  | 2.33% (inactive) | inactive | -11.6% (inactive) | -2.02% (inactive) |  | inactive |  |  | 
11 | CCCN(CCC)c1c([N+](=O)[O-])cc(C(F)(F)F)c(N)c1[N+](=O)[O-] | 31.6 µM [inhibitor] (active) | inactive |  |  |  |  |  |  |  |  |  |  |  |  |  |  |  |  |  | 
12 | CNC(=O)/C=C(\C)OP(=O)(OC)OC | inactive | inactive | 32.8% | inactive | inactive | inactive | inactive | -16.8% | -15.9% (inactive) |  | 7.36% (inactive) | -1.97% (inactive) |  |  | -10.5% (inactive) | 0.645% (inactive) | inactive |  | -12.7% (inactive) | inactive
